# Bioassay records from PubChem BioAssay.
# Compounds with a hit are over-represented: about 12% of the library has one in this group of screens.
# JMJD2A Tudor: JMJD2A Tudor domain (human) inhibition. AID 504339. 390,000 compounds, 4.4% hits. AlphaScreen JMJD2A-Tudor / H3K4me3 peptide binding. Potency, µM (highest dose often 114 µM), without a hit: at the top dose activity change, negative = inhibition, hits mostly inhibitors. O75164; note: % is set by controls: 0 for no effect and ±100 for the full control effect; nearly all actives have a fitted effect of over 50% in size
# G9a block: blocks human histone lysine methyltransferase G9a; Q96KQ7; G9a H3K9 monomethylation, AlphaScreen, 2 h; Potency, µM (top dose mostly 102 µM), inactives show at the top dose activity, negative = inhibition, usual class: inhibitors; 350,000 compounds, 8.8% hits; note: % is set by controls: 0 for no effect and ±100 for the full control effect; nearly all actives have a fitted effect of over 75% in size
# Target sequence (Q96KQ7 913-1193 limits assumed): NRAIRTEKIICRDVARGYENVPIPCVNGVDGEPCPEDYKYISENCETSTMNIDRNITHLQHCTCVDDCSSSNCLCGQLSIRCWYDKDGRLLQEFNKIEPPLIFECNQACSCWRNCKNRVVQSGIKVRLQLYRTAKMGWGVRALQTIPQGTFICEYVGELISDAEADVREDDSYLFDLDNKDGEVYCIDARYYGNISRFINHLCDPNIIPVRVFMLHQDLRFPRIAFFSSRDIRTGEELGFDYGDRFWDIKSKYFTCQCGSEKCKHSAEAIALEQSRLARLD
#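 G9a (20 nM) preincubated 15 min RT with compounds, then 500 nM biotinylated H3K9 peptide and 20 uM SAM added; 2 h RT reaction. Monomethyl-H3K9 product detected by AlphaScreen with anti-H3K9me1 antibody, streptavidin donor and anti-rabbit IgG acceptor beads.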
# HP1b binding inh: inhibitors of HP1-beta chromodomain binding to methylated histone tails. AlphaScreen HP1-beta / biotin-H3K9me3 peptide binding. 390,000 compounds, 0.56% hits. P83916. Potency, µM (titrated, usually from 114 µM), for the others: at the top dose activity change, negative = inhibition, actives largely listed as inhibitors. AID 540317; note: nearly all actives have a fitted effect of over 70% in size
# Target sequence (P83916 whole entry, looked up): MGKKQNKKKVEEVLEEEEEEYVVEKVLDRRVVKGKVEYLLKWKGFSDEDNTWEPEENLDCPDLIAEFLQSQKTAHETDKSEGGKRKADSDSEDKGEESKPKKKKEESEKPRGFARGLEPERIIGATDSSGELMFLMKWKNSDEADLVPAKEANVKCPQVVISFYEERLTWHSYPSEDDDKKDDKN
#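 Compound inhibition of the preformed complex between 50 nM HP1-beta and 50 nM biotinylated H3K9me3 peptide was read by AlphaScreen. Buffer was PBS pH 7.4 with 0.01% Tween-20. Incubations ran 30 min at room temperature, with 10 ug/mL donor/acceptor beads.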
# L3MBTL1 inh: inhibitors of human L3MBTL1; AlphaScreen L3MBTL1–H3K9me1 peptide binding; Potency, µM (top dose mostly 57.1 µM), for the others: at the highest dose activity, negative = inhibition, usual class: inhibitors; Q9Y468; 230,000 compounds, 0.66% hits; note: % is set by controls: 0 for no effect and ±100 for the full control effect; nearly all actives have a fitted effect of over 60% in size
#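 AlphaScreen proximity signal between nickel-chelate acceptor and streptavidin donor beads (final 10 ug/mL) reports binding of 50 nM L3MBTL1 to 75 nM biotin-H3 K9me1 peptide; complex incubated with compounds 30 min at room temperature; cefsulodin titration as control.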
# BAZ2B block: BAZ2B (human) inhibition; Q9UIF8; AlphaScreen BAZ2B-H3K14Ac peptide displacement; Potency, µM (titrated, usually from 114 µM), for the others: at the highest dose activity change, negative = inhibition, actives largely listed as inhibitors; 360,000 compounds, 4.4% hits; note: % is set by controls: 0 for no effect and ±100 for the full control effect; nearly all actives have a fitted effect of over 60% in size
#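 AlphaScreen displacement: compounds (up to 110uM) incubated 30 min at room temperature with a preformed 50 nM BAZ2B/50 nM biotinylated H3K14Ac peptide complex in PBS pH 7.4 with Tween-20. Donor and acceptor beads at 10 ug/mL final added, 20 min light-protected before reading.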
# Sfp PPTase inh: Sfp phosphopantetheinyl transferase inhibition; Potency, µM, without a hit: largest response in the series, negative = inhibition, actives largely listed as inhibitors; 310,000 compounds, 3.5% hits; Biochemical Sfp PPTase activity, qHTS;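 note: the enzyme is Sfp with the accession as filed and its product quenches rhodamine fluorescence; 0% = enzyme reaction without inhibitor and -100% = no enzyme wells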
#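 Sfp 15 nM + cpd, 15 min RT; start w/ rhodamine-CoA 5 uM, BHQ-2-YbbR 12.5 uM (final); 50 mM Hepes pH 7.6, 10 mM MgCl2, 0.01% NP-40, 0.01% BSA; read 525/598 nm at 0 and 30 min.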
# Starred values were filed as active, the others as inactive; u = inconclusive; x = no result shown; [ ] = dose if it differs, or a comment. Calls come from the whole dose curve; as a rule, active = well fitted curve in the direction sought with a large enough effect; inconclusive = small, poorly fitted or top-dose-only effect, or another doubt; inactive = no such curve, though single readings can be large; an effect the other way counts as inactive or inconclusive. Potency is the fitted concentration of half-maximal effect.
SMILES,JMJD2A Tudor,G9a block,HP1b binding inh,L3MBTL1 inh,BAZ2B block,Sfp PPTase inh
CC(=O)c1c(C)[nH]c(-c2ccccc2)c1C,u,-9%[59 µM],-26%,-8%,50µM*,2%
CCCn1c(-c2ccc(F)cc2)nc2c(NCCCCN(CC)CC)nc(C)nc21,x,x,x,x,x,5%
NC(=O)c1c(NC(=O)CN2CCCC2)sc2c1CCCC2,18µM*,30%[12.7 µM],-1%,0%,0%,-12%
C=CCn1c(C(C)NC(=O)c2cccs2)n[nH]c1=S (stereo unspecified),18µM*,16µM*,2%,0%,0%,-8%
Cc1cccc(NC(=S)NCCO)c1C,-3%,15%[59 µM],31%,4%,2%,-5%
O=C(Nc1cc(S(=O)(=O)N2CCOCC2)ccc1N1CCCC1)C1CC1,-4%,40µM*,19%,4%,-21%,-11%
O=C(C1CC1)N1CCN(c2ccc([N+](=O)[O-])cc2-n2cccc2)CC1,u,x,-36%,x,45µM*,2%
COc1cc(CCC(=O)NCc2ccc3c(c2)CCN3C(=O)c2ccccc2)cc(OC)c1OC,-14%,-2%[59 µM],21%,x,-7%,x
Cc1ccc(Cn2c(=O)n(CCc3ccccc3)c(=O)c3c(C)c(C)sc32)cc1,2%,-6%[59 µM],19%,x,-13%,x
CN1C=CC=C/C1=C1\SC(=S)N(N)C1=O,1%,28µM*,30%,2%,-27%,-64%
CSc1nnc(-c2cc(-c3ccc(C)cc3)nc3ccccc23)o1,16%,7.9µM*,37%,8%,5%,-19%
COC/C=C/C1=CC2=CC(=O)C(C)(OC(=O)c3cnc4ccccc4n3)C(=O)C2=CN1c1ccccc1 (stereo unspecified),u,-32%[59 µM],-10%,x,-39%,15%
CN1Cc2cccc3c2C(Cc2ccccc2S3)C1 (stereo unspecified),10µM*,u,22%,-10%,-8%,-7%
CCc1cccc(NC(=O)Cn2nc(C)c3sc4ccccc4c3c2=O)c1,-27%,u,24%,x,-17%,x
COc1cc(/C=C/c2cc[n+](C)cc2)ccc1OCC(=O)Nc1ccc(Cl)c(Cl)c1,-13%,u,15%,x,u,-58%
COc1ccc(N2CCN(C(=O)c3ccc(N(C)S(=O)(=O)c4ccc(C)cc4)cc3)CC2)cc1,u,-4%[0.501 µM],u,-9%,u,1%
CCOc1ccc(CCNC(=O)c2cn(-c3ccc(OC)cc3)c(=O)c3ccccc23)cc1OCC,u,-5%[59 µM],0%,x,-12%,x
Cc1ccc(-n2c(Cc3cccn3C)nnc2SCC(=O)Nc2nnc(C)s2)cc1,-33%,-7%[2.33 µM],-7%,-7%,-30%,6%
Cc1oc2ncn(CC(C)C)c(=O)c2c1C(=O)N1CCN(c2ccc(F)cc2)CC1,-15%,-7%[59 µM],8%,x,2%[57.1 µM],x
COc1ccccc1N(C)S(=O)(=O)c1ccc(C(=O)N(CC(N)=O)C(C)C)cc1,-10%,-5%,30%,x,89µM*,4%
Cc1ccccc1CSc1nccn1-c1ccccc1,u,x,u,u,35µM*,-26%
Cc1ccccc1N=Nc1ccc(O)c2ncccc12,u,u,u,25µM*,7.9µM*,3%
Cc1ccc(C(=O)NCc2ccc(N(C)C)cc2)cc1NC(=O)c1nsc2ccccc12,u,-53%[59 µM],-17%[57 µM],x,u,x
COc1cc(NC(=O)c2ccccc2)c(OC)cc1NC(=O)CN1CCCCC1,-32%,u,-12%,-23%,u,10%
CCOc1cc2sc(N3CCC(C(=O)Nc4ccc(C)cc4C)CC3)nc2cc1Br,0%,4%[59 µM],27%,x,0%,x
SMILES,JMJD2A Tudor,G9a block,HP1b binding inh,L3MBTL1 inh,BAZ2B block,Sfp PPTase inh
CC(C)c1ccc(OCCCCN2CCCCC2)cc1,0.79µM*,-12%,u,x,79µM*,-29%
COc1cc(/C=C2\N=C(c3ccccc3)NNC2=O)cc(OC)c1OC,-17%,25µM*,28%,-4%,-21%,14%
COc1ccc(N2CCN(c3nc4c(c(=O)[nH]c(=O)n4C)n3Cc3cccc(C)c3)CC2)cc1,u,10µM*,u,-15%,-34%,-8%
OC(COc1ccccc1)CN1CCN(C(c2ccccc2)c2ccccc2)CC1 (stereo unspecified),-33%,11%,9%,-2%,u,8%
C=C[C@@]1(C)CC(=O)[C@]2(O)[C@@]3(C)[C@H](O)CCC(C)(C)[C@@H]3[C@H](O)[C@H](OC(C)=O)[C@@]2(C)O1,x,x,x,x,x,7%
Fc1cccc2sc(Nc3nc4c(F)cccc4s3)nc12,-10%,28%[59 µM],31%,-2%,-5%,22%
COC(=O)c1[nH]c2cc(OC)ccc2c1N=CN(C)C,-15%,40µM*,30%,-5%,-3%,-10%
O=C(O)CCc1ccc(-c2ccc(F)cc2)n1CCC(=O)O,-20%,11µM*,30%,-8%,-21%,u
CC(=O)c1ccc(NC(=S)N2CCN(c3cccc(Cl)c3)CC2)cc1,-7%,10%,18%,0%[11.4 µM],-12%,17%
S=C(Nc1ccccc1)N(Cc1ccccc1)Cc1ccncc1,-6%,-7%[59 µM],40%,0%,-12%,8%
Cc1sc2nc(CN3CCN(c4ccc(O)cc4)CC3)[nH]c(=O)c2c1C,u,x,u,x,u,35µM*
CC(=O)N/N=C(\N)c1nonc1N,u,x,28%,x,-5%,89µM*
CC(C)c1nnc(NC(=O)C2CCN(C(=O)c3ccco3)CC2)s1,-3%,32µM*,-4%,x,2%,-25%
CCCCS(=O)(=O)CC(O)CSc1nc(-c2ccc(C)cc2)cc(-c2ccccc2)c1C#N (stereo unspecified),-25%,7.9µM*,-8%,x,-2%,x
